Measurements reported in PubChem BioAssay (NCATS).
Records with an inconclusive call do not appear. Active and inactive are the calls of the source. The call rests on the fitted dose curve; in most records, active means well fitted curve in the direction sought with a large enough effect; inconclusive means small, poorly fitted or top-dose-only effect, or another doubt; inactive means no such curve, though single readings can be large; an effect the other way counts as inactive or inconclusive.

Columns and labels:
[1] = Cellular Toxicity (caspase-3) Mesangial (AID 660); conditions: mesangial cells, normalized: DMSO 0%, 100 µM tamoxifen 100%; at 91.7 µM (top of the series);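 further: combined caspase 3 and 7 activity read by Caspase-Glo luminescence; cells exposed to compound for 16 h before the caspase read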
How it was run: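 AC50 values come from Hill-equation fits of caspase 3/7 activation, measured as Caspase-Glo luminescence in human glomerular mesangial cells exposed to compound for 16 h at 37 °C; 100% set by 100 uM tamoxifen.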

[2] = Cellular Toxicity (caspase-3) SK-N-SH (AID 661);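 further: 0% = DMSO basal and 100% = 10 µM staurosporine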
How it was run: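 Apoptosis readout in SK-N-SH neuroblastoma: Caspase-Glo 3/7 luminescence following 16 hr treatment in complete culture medium. Normalization used DMSO and 10 uM staurosporine controls.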

[3] = Cellular Toxicity (caspase-3) H-4-II-E (AID 663); conditions: H-4-II-E rat hepatoma, scaled: DMSO 0%, 100 µM tamoxifen 100%; at 92.2 µM (top of the series);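 further: cells exposed to compound for 16 hr before readout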
How it was run: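 H-4-II-E rat hepatoma, 1500 cells/well, 5 hr settle at 37 °C; compound 16 hr, 37 °C, complete medium; Caspase-Glo 3/7, 20 min RT; luminescence. DMSO = 0%, 100 uM tamoxifen = 100%; Hill-equation AC50.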

[4] = Cellular Toxicity (caspase-3) Hek293 (AID 664); conditions: HEK293 caspase-3 activation, DMSO = 0%, 100 µM tamoxifen = 100%; at 92.2 µM (top of the series);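 further: cells exposed to compound for 16 h at 37 °C before readout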
How it was run: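 Apoptosis readout: Caspase-Glo 3/7 signal in human HEK293 cells following 16-hour compound incubation. Responses scaled between DMSO baseline and 100 uM tamoxifen.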

[5] = Cellular Toxicity (caspase-3) N2a (AID 665);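 further: compound exposure lasted 16 h at 37 °C before readout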
How it was run: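 Concentration-response qHTS: compound-induced caspase-3/7 luminescence in N2a cells (16 h, 37 °C), relative to DMSO and 10 uM staurosporine controls; AC50 obtained using the standard Hill equation.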

[6] = Cellular Toxicity (caspase-3) NIH 3T3 (AID 666);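 further: caspase signal read after 16 h compound exposure; 0% = DMSO basal and 100% = 100 µM tamoxifen stimulation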
How it was run: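 Activity: caspase-3/7 induction, NIH 3T3 cells, 16 hr treatment at 37°C, luminescent Caspase-Glo detection; AC50 via Hill equation.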

[7] = Cellular Toxicity (caspase-3) Renal Proximal Tubule (AID 667); conditions: Potency: caspase-3 activation;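 further: cells exposed to compound for 16 hours at 37 °C before detection; 0% = DMSO basal and 100% = 10 µM staurosporine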
How it was run: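 In qHTS format, rat primary proximal tubule cells seeded at 1000 per well are exposed to compounds for 16 hours at 37 °C. An increase in Caspase-Glo 3/7 luminescence indicates caspase activation.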

[8] = target: Cytochrome P450 3A4 (Homo sapiens) (UniProt P08684); test: qHTS Assay for Activators of Cytochrome P450 3A4 (AID 885); further: nearly all actives have a fitted effect of over 65% in size
How it was run: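 Luminescent readout of luciferin formed from 25 uM Luciferin-PPXE (KM level) by 20 nM CYP3A4 in 200 mM KPO4, with 60 min NADPH-driven reaction at room temperature after 10 min compound exposure. Ketoconazole (57 uM) defined 100% inhibition.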

[9] = Cell Viability - LYMP2-001 (AID 921);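 further: cells exposed to compound for 24 h at 37 °C; 0% = DMSO only and full inhibition = tetraoctylammonium bromide control wells; nearly all actives have a fitted effect of over 70% in size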
How it was run: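 qHTS, 1536-well; lymphoblastoid cells, 24 hr compound, 37 C; ATP by CellTiter-Glo, 30 min RT; luminescence; Hill-fit AC50.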

[10] = target: Cytochrome P450 3A4 (Homo sapiens) (UniProt P08684); test: qHTS Assay for Inhibitors and Substrates of Cytochrome P450 3A4 (AID 884); further: on the % scale 0 is the no-effect control and ±100 the full control effect; nearly all actives have a fitted effect of over 50% in size
How it was run: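 Luminescent readout of luciferin produced by CYP3A4 (20 nM) dealkylation of Luciferin-PPXE, 25 uM (its KM). NADPH-driven reaction ran 60 min at RT after 10 min compound preincubation; data scaled to 57 uM ketoconazole as 100% inhibition.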

Cytochrome P450 3A4 (Homo sapiens), sequence (P08684 whole entry, looked up): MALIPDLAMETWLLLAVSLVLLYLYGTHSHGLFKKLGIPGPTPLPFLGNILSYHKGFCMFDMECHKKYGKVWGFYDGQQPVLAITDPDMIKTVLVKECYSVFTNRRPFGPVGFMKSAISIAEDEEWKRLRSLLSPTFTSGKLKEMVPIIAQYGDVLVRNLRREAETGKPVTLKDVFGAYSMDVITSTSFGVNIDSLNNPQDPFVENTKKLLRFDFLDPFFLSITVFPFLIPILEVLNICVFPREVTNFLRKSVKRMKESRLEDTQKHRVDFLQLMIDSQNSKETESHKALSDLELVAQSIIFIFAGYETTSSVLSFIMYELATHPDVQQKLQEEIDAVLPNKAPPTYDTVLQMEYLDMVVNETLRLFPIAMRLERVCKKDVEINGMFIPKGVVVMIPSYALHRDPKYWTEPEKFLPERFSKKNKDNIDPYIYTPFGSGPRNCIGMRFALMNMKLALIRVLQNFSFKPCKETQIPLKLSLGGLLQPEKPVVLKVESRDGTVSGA

Nc1cc(Cl)c(N)c(Cl)c1
inactive: caspase-3 activation [1] -0.0656% | outcome [2] | caspase-3 activation [3] 1.21% | caspase-3 activation [4] -2.67% | outcome [5] | outcome [6] | Potency [7] | outcome [8] | Potency [9]

C[C@@H]1O[C@@H](O[C@@H]2[C@@H](O)[C@H](OCCc3ccc(O)c(O)c3)O[C@H](CO[C@@H]3O[C@H](CO)[C@@H](O)[C@H](O)[C@H]3O)[C@H]2OC(=O)/C=C/c2ccc(O)c(O)c2)[C@H](O)[C@H](O)[C@H]1O
inactive: caspase-3 activation [1] -1.14% | outcome [2] | caspase-3 activation [3] -0.514% | caspase-3 activation [4] -1.55% | outcome [5] | outcome [6] | Potency [7] | outcome [8] | Potency [9]

Oc1cccc(Nc2ccccc2)c1
inactive: caspase-3 activation [1] -0.245% | outcome [2] | caspase-3 activation [3] -0.0797% | caspase-3 activation [4] -0.23% | outcome [5] | outcome [6] | Potency [7] | outcome [8] | Potency [9]

C[C@@H]1CC2(OC3C[C@@]4(C)C5=CC[C@H]6C(C)(C)C(O[C@@H]7OC[C@@H](O)[C@H](O)[C@H]7O)CC[C@@]67C[C@@]57CC[C@]4(C)C31)OC(O)C1(C)OC21 (stereo partly specified)
inactive: caspase-3 activation [1] -0.636% | outcome [2] | caspase-3 activation [3] 1.92% | caspase-3 activation [4] 2.55% | outcome [5] | outcome [6] | Potency [7] | outcome [8] | Potency [9]

O=C(Cl)c1cccc([N+](=O)[O-])c1
inactive: caspase-3 activation [1] -1.19% | outcome [2] | caspase-3 activation [3] 3.32% | caspase-3 activation [4] 0.786% | outcome [5] | Potency [7] | Potency [10] | Potency [9]

Cc1cc(C)c(N)cc1C
inactive: caspase-3 activation [1] -0.153% | outcome [2] | caspase-3 activation [3] -1.64% | caspase-3 activation [4] 2.78% | outcome [5] | outcome [6] | Potency [7] | Potency [9]

COc1ccc(OC)cc1
inactive: caspase-3 activation [1] 0.503% | outcome [2] | caspase-3 activation [3] -0.441% | caspase-3 activation [4] 0.282% | outcome [5] | Potency [7] | Potency [10] | Potency [9]

CCC(=O)/C=C/C1C(C)=CCCC1(C)C (stereo unspecified)
inactive: caspase-3 activation [1] 0.383% | outcome [2] | caspase-3 activation [3] 2.63% | caspase-3 activation [4] 2.12% | outcome [5] | outcome [6] | Potency [7] | outcome [8] | Potency [9]

COC(=O)CC#N
inactive: caspase-3 activation [1] 0.486% | outcome [2] | caspase-3 activation [3] 1.64% | caspase-3 activation [4] 0.82% | outcome [5] | Potency [7] | Potency [10] | Potency [9]

Cc1ccccc1C(=O)O
inactive: caspase-3 activation [1] -0.934% | outcome [2] | caspase-3 activation [3] -0.229% | caspase-3 activation [4] -3.25% | outcome [5] | Potency [7] | Potency [10] | Potency [9]

Cc1c(N)cccc1N
inactive: caspase-3 activation [1] -0.29% | outcome [2] | caspase-3 activation [3] 0.28% | caspase-3 activation [4] 0.0499% | outcome [5] | outcome [6] | Potency [7] | Potency [9]

C=CCn1c(=O)n(CC=C)c(=O)n(CC=C)c1=O
inactive: caspase-3 activation [1] -1.07% | outcome [2] | caspase-3 activation [3] 0.22% | caspase-3 activation [4] -1.6% | outcome [5] | outcome [6] | Potency [7] | Potency [9]

CC(=O)c1ccc([N+](=O)[O-])cc1
inactive: caspase-3 activation [1] -0.175% | outcome [2] | caspase-3 activation [3] 0.949% | caspase-3 activation [4] -0.704% | outcome [5] | Potency [7] | Potency [10] | Potency [9]

O=[N+]([O-])c1ccc(Cl)cc1Cl
inactive: caspase-3 activation [1] 0.652% | outcome [2] | caspase-3 activation [3] 1.21% | caspase-3 activation [4] 1.91% | outcome [5] | outcome [6] | Potency [7] | Potency [10] | Potency [9]

CCN(CC)c1cccc(O)c1
inactive: caspase-3 activation [1] -0.898% | outcome [2] | caspase-3 activation [3] 2.1% | caspase-3 activation [4] 0.00739% | outcome [5] | outcome [6] | Potency [7] | outcome [8] | Potency [9]

Nc1cc([N+](=O)[O-])ccc1C(=O)O
inactive: caspase-3 activation [1] -0.673% | outcome [2] | caspase-3 activation [3] -1.05% | caspase-3 activation [4] -2.97% | outcome [5] | outcome [6] | Potency [7] | outcome [8] | Potency [9]

NC(=O)/N=N/C(N)=O
inactive: caspase-3 activation [1] -0.26% | outcome [2] | caspase-3 activation [3] 1.22% | caspase-3 activation [4] -1.75% | outcome [5] | outcome [6] | Potency [7] | outcome [8] | Potency [9]

Cc1ccc(S(=O)(=O)NC2CCCCC2)cc1
inactive: caspase-3 activation [1] 0.471% | outcome [2] | caspase-3 activation [3] -0.0757% | caspase-3 activation [4] 2.22% | outcome [5] | outcome [6] | Potency [7] | outcome [8] | Potency [9]

Cc1ccco1
inactive: caspase-3 activation [1] 0.332% | outcome [2] | caspase-3 activation [3] 1.57% | caspase-3 activation [4] -0.963% | outcome [5] | outcome [6] | Potency [7] | Potency [10] | Potency [9]

CCOCCOCC
inactive: caspase-3 activation [1] 0.404% | outcome [2] | caspase-3 activation [3] 1.77% | caspase-3 activation [4] 4.51% | outcome [5] | Potency [7] | Potency [10] | Potency [9]

[O-]/[N+](=N\O)c1ccccc1
inactive: caspase-3 activation [1] -1.07% | outcome [2] | caspase-3 activation [3] -1.1% | caspase-3 activation [4] 2.95% | outcome [5] | outcome [6] | Potency [7] | Potency [9]

CCCCCCCN
inactive: caspase-3 activation [1] 1.08% | outcome [2] | caspase-3 activation [3] 2.21% | caspase-3 activation [4] -0.824% | outcome [5] | Potency [7] | Potency [10] | Potency [9]

Nc1cccc(N)c1
inactive: caspase-3 activation [1] 0.868% | outcome [2] | caspase-3 activation [3] 0.606% | caspase-3 activation [4] -1.72% | outcome [5] | outcome [6] | Potency [7] | outcome [8] | Potency [9]

BrC/C=C/CBr
inactive: caspase-3 activation [1] -0.978% | outcome [2] | caspase-3 activation [3] 0.954% | caspase-3 activation [4] 2.1% | outcome [5] | Potency [7] | Potency [10] | Potency [9]

CC(C)=CCC/C(C)=C/C=O
inactive: caspase-3 activation [1] 0.108% | outcome [2] | caspase-3 activation [3] 0.873% | caspase-3 activation [4] -2.02% | outcome [5] | Potency [7] | Potency [10] | Potency [9]

c1ccc2n[nH]nc2c1
inactive: caspase-3 activation [1] 0.6% | outcome [2] | caspase-3 activation [3] -0.743% | caspase-3 activation [4] 1.96% | outcome [5] | Potency [7] | Potency [10] | Potency [9]

COc1ccc(N)c(OC)c1
inactive: caspase-3 activation [1] 0.311% | outcome [2] | caspase-3 activation [3] 1.91% | caspase-3 activation [4] -1.28% | outcome [5] | outcome [6] | Potency [7] | outcome [8] | Potency [9]

S=C([S-])NCCNC(=S)[S-].[Zn+2]
inactive: caspase-3 activation [1] -0.549% | outcome [2] | caspase-3 activation [3] -1.93% | caspase-3 activation [4] 3% | outcome [5] | outcome [6] | Potency [7] | outcome [8] | Potency [9]

O=C1OC(=O)c2c(Br)c(Br)c(Br)c(Br)c21
inactive: caspase-3 activation [1] 0.186% | outcome [2] | caspase-3 activation [3] 0.557% | caspase-3 activation [4] 1.35% | outcome [5] | Potency [7] | Potency [10]

Cc1ccc(Cl)cc1N
inactive: caspase-3 activation [1] -0.617% | outcome [2] | caspase-3 activation [3] -0.363% | caspase-3 activation [4] -3.36% | outcome [5] | outcome [6] | Potency [7] | outcome [8] | Potency [9]

CCOCCO
inactive: caspase-3 activation [1] -0.559% | outcome [2] | caspase-3 activation [3] -0.494% | caspase-3 activation [4] -0.913% | outcome [5] | Potency [7] | Potency [10]

Cc1cccc(C)c1
inactive: caspase-3 activation [1] -0.476% | outcome [2] | caspase-3 activation [3] 0.714% | caspase-3 activation [4] 2.59% | outcome [5] | Potency [7] | Potency [10] | Potency [9]

CCOC(=O)C(C)C(C)=O (stereo unspecified)
inactive: caspase-3 activation [1] 1.11% | outcome [2] | caspase-3 activation [3] 0.941% | caspase-3 activation [4] -0.825% | outcome [5] | Potency [7] | Potency [10] | Potency [9]

CC(=O)Nc1ccc(C)cc1
inactive: caspase-3 activation [1] 0.522% | outcome [2] | caspase-3 activation [3] 0.606% | caspase-3 activation [4] 0.349% | outcome [6] | Potency [7] | Potency [10] | Potency [9]

ON=C1CCCCC1
inactive: caspase-3 activation [1] 0.894% | outcome [2] | caspase-3 activation [3] 1.35% | caspase-3 activation [4] 2.27% | outcome [6] | Potency [7] | Potency [10] | Potency [9]

COC(=O)CCCC(=O)OC
inactive: caspase-3 activation [1] -0.518% | outcome [2] | caspase-3 activation [3] -0.182% | caspase-3 activation [4] -0.162% | outcome [5] | Potency [7] | Potency [10] | Potency [9]
